Bioassay records as filed in PubChem BioAssay.
Only some compounds are listed: those with a hit (about 3.5% of all), similar ones and a draw of the others.
FBW7 act = human FBW7 E3 ligase activation, primary screen | Q969H0 | AlphaScreen FBW7–phospho-cyclin E peptide binding, activator screen | normalized activity (activation), % at 26.1 µM | hit rate 0.13% among 650,000; in the data active means normalized activity above about 1.9%;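 further: purified mutant Fbw7 with reduced substrate affinity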
TEAD-YAP block = TEAD-YAP interaction inhibition; HEK-TIYL cells, TEAD-Gal4/YAP UAS-luciferase luminescence; hit rate 1.4% among 640,000; inhibition, % at 9.12 µM; in the data active means inhibition above about 32%;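 further: 0% = median of test compound wells and 100% = reference inhibitor wells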
GPR151 ag = activators of human GPR151. PathHunter beta-arrestin GPR151 cells, luminescence. Q8TDV0. hit rate 1% among 650,000. activation, % at 11.2 µM; in the data active means activation above about 4.9%;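 further: 0% = median of compound wells and 100% = cells with positive control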
MITF primary = inhibitors of human MITF; hit rate 0.91% among 650,000; AlphaScreen MITF homodimerization, bead proximity signal; O75030; inhibition, % at 2.6 µM; in the data active means inhibition above about 50%;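 further: 0% = vehicle wells with protein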
Target sequence (O75030 whole entry, looked up): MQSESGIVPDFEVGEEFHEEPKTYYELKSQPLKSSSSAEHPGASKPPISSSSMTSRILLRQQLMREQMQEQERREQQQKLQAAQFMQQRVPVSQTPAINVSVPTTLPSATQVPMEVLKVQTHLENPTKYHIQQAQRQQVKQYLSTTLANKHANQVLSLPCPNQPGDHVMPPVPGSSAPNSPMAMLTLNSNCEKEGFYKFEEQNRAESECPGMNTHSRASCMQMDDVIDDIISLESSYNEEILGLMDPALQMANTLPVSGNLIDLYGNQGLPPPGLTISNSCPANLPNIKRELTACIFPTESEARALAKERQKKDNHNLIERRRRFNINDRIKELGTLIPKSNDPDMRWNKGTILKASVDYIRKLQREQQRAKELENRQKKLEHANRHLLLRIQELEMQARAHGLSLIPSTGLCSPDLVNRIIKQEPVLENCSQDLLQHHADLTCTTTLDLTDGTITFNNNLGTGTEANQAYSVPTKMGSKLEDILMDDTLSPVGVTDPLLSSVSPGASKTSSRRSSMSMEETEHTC
MITF inh conf = confirmation of human MITF inhibitors. shares compounds with MITF primary. AlphaScreen MITF homodimerization, biotin/His-MITF beads. inhibition, % at 2.6 µM. hit rate 16% among 4,700. AID 1259372;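 active means inhibition above a cutoff derived from the DMSO control wells, cut at about 28% in these data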;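 further: 0% = MITF dimer wells with DMSO only; inhibitors lower the bead chemiluminescence by keeping MITF from dimerizing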
AS interf DR = AlphaScreen optical interference, dose response counter-screen. shares compounds with MITF primary. AlphaScreen optical interference counterscreen, cell-free. IC50, µM. hit rate 6% among 480. AID 1259373; call rule not given here
AlphaScreen intf2 = AlphaScreen optical interference, counter-screen; shares compounds with MITF primary; LysRS AlphaScreen counterscreen, signal interference, triplicate; inhibition, % at 2.6 µM; hit rate 7.6% among 4,700; AID 1259376;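 active means inhibition above a cutoff derived from the DMSO control wells, cut at about 30% in these data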
* hit, by the source's call; · = no result shown.

SMILES | FBW7 act | TEAD-YAP block | GPR151 ag | MITF primary | MITF inh conf | AlphaScreen intf2 | others
C=CCN1C(=O)/C(=C/c2ccco2)S/C1=N/S(=O)(=O)c1ccc(Cl)cc1 | 0 | -12 | 2 | 87* | 13 | 17
O=C(COc1ccccc1)Nc1nccs1 | 0 | -3 | -10 | 9 | · | ·
CCn1c(C2CC(=O)N(c3ccc(Br)cc3)C2)nc2ccccc21 (stereo unspecified) | 0 | 8 | 0 | 15 | · | ·
CCS(=O)(=O)Nc1cccc(N2CCC(NCc3ccc(C(=O)OC)cc3)CC2)c1 | 0 | 5 | 2 | -15 | · | ·
CSc1nc(NN)c2ccccc2n1 | 0 | -4 | 0 | 5 | · | ·
Cc1ccc(N2C(=O)C3C(C2=O)C2(CO)C=CC3(C)O2)cc1[N+](=O)[O-] (stereo unspecified) | 0 | 7 | 1 | 53* | 43* | 5 | AS interf DR=>6.5
Fc1ccccc1Nc1nc(NCc2ccco2)c2ccccc2n1 | 0 | -13 | 1 | -1 | · | ·
COc1cc(CN2CCN(Cc3ccncc3)CC2)cc(OC)c1OC | 0 | 14 | 0 | 70* | 14 | 16
O=C(NCCc1ccccc1)C1CCN(C(=O)NCc2ccccc2)CC1 | 0 | 1 | 0 | 6 | · | ·
CCCNc1ccnc(NCC)n1 | 0 | 7 | 0 | 4 | · | ·
O=[N+]([O-])c1ccc(N2CCN(CCOCCO)CC2)c([N+](=O)[O-])c1 | 0 | -2 | -1 | 56* | -5 | -3
CCOc1cccc(C(Nc2cccc(C)n2)c2ccc3ccc(C)nc3c2O)c1 (stereo unspecified) | 0 | -2 | -1 | 9 | · | ·
N#Cc1ccc(NC(=O)CSc2ccc(Br)cc2)cc1 | 0 | -8 | 1 | -15 | · | ·
Nc1n[nH]c(CC(=O)N(Cc2ccccc2)C2(C(=O)Nc3ccccc3)CCCCC2)n1 | 0 | -2 | 0 | 70* | 109* | 101*
Oc1ccc(CNc2cccc(F)c2)c2cccnc12 | -1 | 55* | -1 | 62* | 98* | 100*
Cc1ccccc1CN1CCN(CCOCCO)CC1 | 0 | -5 | 0 | 69* | 0 | 2
CN(CCC(N)=O)Cc1ccc(F)cc1 | 0 | 11 | -3 | 56* | -12 | -8
Cc1cccc(OCC(=O)N(C)CCc2ccccn2)c1 | 0 | -8 | -2 | 62* | 0 | 0
CCOc1ccc(CN2CCC(C(=O)N3CCCC3)CC2)cc1 | 0 | 1 | 1 | 40 | · | ·
NC(=O)c1ccccc1Nc1cc(NC(=O)Cc2ccc(F)cc2)ncc1F | 0 | 15 | -1 | 15 | · | ·
CC(=O)Nc1cccc(-c2cnc(NCc3cccc(Cl)c3)c3nccn23)c1 | -1 | 69* | 0 | -9 | · | ·
CCc1nc2ccccc2c(NC(=O)CNC(C)(C)CC(C)(C)C)c1C | 0 | 1 | 1 | 70* | 14 | -6
Cc1cc(C(C)(C)C)ccc1OCCN1CCN(C)CC1 | 0 | 2 | 1 | 87* | 27 | 20
Cc1cc(C)cc(NC(=O)Nc2nnc(N3CCCCC3)s2)c1 | 0 | 0 | 3 | -1 | · | ·
CN(C)c1cccc(Nc2nc3ncnc(NCCCN4CCCC4=O)c3[nH]2)c1 | 0 | -3 | 2 | 53* | 4 | 15
SMILES | FBW7 act | TEAD-YAP block | GPR151 ag | MITF primary | MITF inh conf | AlphaScreen intf2 | others
COc1ccc(OC)c(CNS(=O)(=O)c2ccc3c(c2)oc(=O)n3C)c1 | 0 | 20 | -1 | 2 | · | ·
CCOc1c(Br)cc(C(N)=O)cc1OC | 0 | 2 | 2 | -1 | · | ·
O=S(=O)(Cc1ccccc1)N1CCC(Cc2ccccc2)CC1 | 0 | 3 | 1 | -4 | · | ·
Cc1cc(=O)n(C)c(=O)n1CCCNC(C)c1ccccc1 (stereo unspecified) | 0 | 7 | -1 | 84* | 6 | 22
Cc1ccc(C2CC(c3cccs3)=NN2C(=O)CSc2nnc(CNC(=O)Cc3ccccc3)n2-c2ccccc2)cc1 (stereo unspecified) | 0 | 10 | -1 | 18 | · | ·
Cc1cccc(OCCCC(=O)Nc2nccs2)c1 | 0 | 4 | 2 | -5 | · | ·
O=C(CSc1n[nH]c(-c2ccncc2)n1)c1ccc(F)cc1 | 0 | 3 | 2 | -7 | · | ·
Cc1ccccc1-c1nc2c(Cl)cc(Cl)cc2c(=O)o1 | 1 | -8 | -1 | 6 | · | ·
COc1ccc(C(=O)N2CCN(Cc3ccc(Cl)cc3)CC2)cc1OC | 0 | 13 | 0 | 53* | -4 | 8
O=C(c1ccncc1)N1CCN(Cc2ccc3c(c2)OCO3)CC1 | 1 | -6 | -1 | 87* | -1 | 1
N#C/C(=C\C1CCCCC1)c1nc(-c2ccc(Cl)cc2)cs1 | 0 | -3 | 1 | 6 | · | ·
Nc1c(C(=O)NCc2ccccc2Cl)nnn1Cc1cccc(C(F)(F)F)c1 | 0 | -10 | 1 | -4 | · | ·
Cc1nonc1CC(=O)NC1(c2ccc3c(c2)OCO3)CCCC1 | 0 | 8 | 0 | 2 | · | ·
CCc1ccc(CN2CCN(S(=O)(=O)c3ccccc3)CC2)cc1 | 0 | 1 | -1 | 55* | 4 | 4
CCOC(=O)C1CCCCN1Cc1ccc(Br)cc1 (stereo unspecified) | 0 | 7 | 0 | 55* | 14 | 1
CC1CCc2nn(CC(=O)Nc3ccccc3Br)cc2C1 (stereo unspecified) | 0 | -17 | 1 | 4 | · | ·
COc1ccc(OC)c(NS(=O)(=O)c2ccc([N+](=O)[O-])cc2)c1 | 0 | 4 | -1 | -4 | · | ·
CN(C)CCN(C)Cc1ccc(N(C)C)cc1 | 0 | 13 | 1 | 45 | · | ·
CC(=O)N1CCN(C(=O)COc2ccc(Br)cc2)CC1 | 1 | -2 | -1 | 53* | 10 | 9
Nc1nc(SCC(=O)Nc2ccc(Cl)cc2F)n[nH]1 | 0 | 1 | 1 | 3 | · | ·
CN1CCN(CC(=O)N(c2ccccc2)c2ccc(O)cc2)CC1 | 0 | -3 | 2 | 75* | 12 | 16
Cn1cccc1CN1CCN(C(=O)c2ccc([N+](=O)[O-])cc2)CC1 | 0 | 6 | 1 | 40 | · | ·
CCCNc1nc(NCC)nc2c1ncn2C1CCCCC1 | 0 | 1 | 0 | 69* | 2 | 5
O=C(CN1CC(=O)Oc2ccccc21)Oc1ccc(F)cc1 | 0 | 0 | 0 | 69* | 3 | 3
